We go through 62 molecules from PubChem BioAssay AID463173 (ICCB-Longwood Screening Facility, Harvard Medical School, 2010).

In all, about 52,000 compounds went through this assay and about 4,300 (8.3%) were called active. The list comes from a sample in which actives are over-represented; it also holds similar structures and randomly drawn compounds. A number with no mark means an inactive call. Rule as the data show it: active = survival mostly below about 52% (no sharp cut-off); inactive = mostly above about 56%.

The assay has as its system DeltatarO mutant. Nature of the assay: growth inhibition of S. aureus wild type versus tarO mutant, primary screen, teichoic acid synthesis inhibitors, RN4220, OD600 (AID 463173). Particulars: OD600, 18 h, active compounds read low, screened at 18.75 µg/mL (by protocol).
Turning to `O=C(CSc1nc2c(c(=O)[nH]1)CN(Cc1ccc3c(c1)OCO3)CC2)Nc1ccc(F)cc1`, the survival was 75%.

For `COc1ccc(-c2noc(CSc3nnc(C)n3-c3ccc(C)cc3)n2)cc1OC`, the survival was 59%.

As for `Cc1ccc2onc(CNC(=O)NCc3ccc(Cl)cc3)c2c1`, the survival is 77%. As to `COc1cccc(NC(=O)Cn2c(=O)n(CCCC(=O)NCc3ccc4c(c3)OCO4)c(=O)c3ccccc32)c1`, the survival was 115%.

As for `N#Cc1c(NC(=O)C(F)(F)F)oc(-c2ccccc2)c1-c1ccccc1`, the survival is 12% (active). As to `Cc1ccc(NC(=O)CCS(=O)(=O)c2cccc3nonc23)c(C)c1`, the survival was 99%.

In the case of `CC(=O)c1cccc(NC(=O)C(Cc2ccccc2)NS(=O)(=O)c2ccc(Br)s2)c1` (configuration not stated), the survival was 116%.

As to `CCOc1ccc(Nc2c(S(=O)(=O)c3ccccc3)cnc3ccc(F)cc23)cc1`, the survival was 92%. Next, `CCOC(=O)c1c(C)n(-c2ccccc2)c2ccc(OC(=O)c3ccccc3Cl)cc12`: 54%; `CCCCS(=O)(=O)c1oc(-c2ccc(F)cc2)nc1S(=O)(=O)c1ccccc1`: 4% (active); `N=c1n(CCN2CCCCC2)c2ccccc2n1CC(O)COc1ccc(Cl)cc1Cl` (configuration not stated): -16% (active). Next, `O=[N+]([O-])c1cc(-c2nc(-c3ccncc3)no2)ccc1NCc1ccccc1`: 109%; `Cc1cccc(NC(=O)Cn2nnc(C(=O)Nc3ccc(F)c(Cl)c3)c2N)c1`: 101%.

In the case of `Cc1cc(N2CCN(C)CC2)nc2ccc(NC(=O)Nc3ccccc3Br)cc12`, the survival was 84%. Next, `Cc1c(Cl)cccc1-n1c(SCC(=O)NCc2ccccc2)nc2n[nH]c(C)c2c1=N`: 126%. With `CCc1ccc(NC(=O)Cn2c(=O)n(Cc3ccc(C)cc3)c(=O)c3cccnc32)cc1`, the survival is 88%. Next, `CCN(CC)C(=O)c1cc(-c2ccccc2)on1`: 101%.

Regarding `COc1cccc(CNC(=O)CCc2nnc3n(C)c(=O)c4sccc4n23)c1`, the survival is 63%. As for `CCC(CC)C(=O)Nc1nnc(SCc2cc(=O)c3ccccc3[nH]2)s1`, the figure is 115%; as for `CC1=C(c2ccc(C)c(C)c2)S(=O)(=O)N=C1N1CCC(C(=O)NC(C)Cc2ccco2)CC1` (configuration not stated), 83%. Next, `CC1CCCN(S(=O)(=O)c2ccc(N3CCCCS3(=O)=O)cc2)C1` (configuration not stated): 74%; `Cc1ccc(NC(=O)CSc2nc(=O)n(CCCN(C)C)c3c2CCC3)cc1F`: 71%; `CCCN1CCN(c2ncc3c(n2)CCN(Cc2ccc(OC)c(OC)c2OC)C3)CC1`: 83%.

As to `CCc1ccc(C2c3c(-c4ccccc4)n[nH]c3C(=O)N2c2ccc(C(=O)O)cc2)cc1` (configuration not stated), the survival was 48% (active).

Regarding `CCOc1cccc2cc(-c3cn4c(n3)sc3cc(C)ccc34)c(=O)oc12`, the survival was -4% (active).

Consider `CC(=O)c1ccc(NS(=O)(=O)c2c(C)nc3scc(C)n3c2=O)cc1`, for which the survival was 88%. As for `Cc1cc(C)cc(Oc2c(C(F)(F)F)oc3cc(OCC(=O)NC4CCCCC4)ccc3c2=O)c1`, the survival is 110%.

Turning to `N#Cc1cccc(NC(=O)C2CCN(c3nc(-c4ccc(Cl)cc4)no3)CC2)c1`, the survival was 82%.

For `O=C(NCc1ccccc1Br)C1CCCN(C(=O)N2CCOc3ccccc32)C1` (configuration not stated), the survival was 73%.

On to `O=C(Nc1cc2c(cc1C(=O)c1ccccc1Br)OCCO2)c1ccccc1`, for which the survival is 68%.

For the molecule `Cc1ccc2c(c1)sc1nc(=O)n(-c3ccc(Cl)c(Cl)c3)c(=O)n12`, the survival was -6% (active). Next, `Cc1ccc(OCCCn2c(C3CC(=O)N(c4cccc(Cl)c4)C3)nc3ccccc32)c(C)c1` (configuration not stated): 76%. As for `COc1cccc(-n2c(-c3ccc(Cl)cc3)cc3c2CC(C)(C)CC3=O)c1`, the survival is 35% (active). Turning to `CCc1ccc(NC(=O)Cn2ccn(Cc3ccccc3OC)c(=O)c2=O)cc1`, the survival was 46% (active). Consider `CCN(CC)S(=O)(=O)c1ccc(OC)c(-n2cnnn2)c1`, for which the survival was 65%. `O=S(=O)(c1ccc(Br)cc1)c1nc(-c2cccs2)oc1SCc1ccccc1F`: the survival is 66%. Next, `COc1ccc(-n2nc3cc(C)c(NC(=O)c4ccc(-c5ccc(Cl)cc5)o4)cc3n2)cc1`: 45%. As for `Cc1ccc2nc(Cl)c3cc(C(=O)NCCCN(C)Cc4ccccc4)sc3c2c1`, the survival is -9% (active).

As for `CCN(c1ccccc1)S(=O)(=O)c1ccc(NC(=O)c2nc(S(C)(=O)=O)ncc2Cl)cc1`, the survival is -1% (active).

Consider `Cc1ccc(-n2ncc3c(N4CCN(C)CC4)ncnc32)cc1Cl`, for which the survival is 96%. As for `COCCCNC(=O)c1ccc(Cn2c(=O)c3ccccc3n(Cc3c(C)cc(C)cc3C)c2=O)cc1`, the survival was 107%.

With `Cc1cc(C)cc(NC(=O)CSc2ccc(-c3cccs3)nn2)c1`, the survival was 73%.

For the molecule `COC(=O)c1cc(NC(=O)Cn2nc(-c3ccc(C)c(C)c3)ccc2=O)cc(C(=O)OC)c1`, the survival is 65%.

Turning to `CC(C)c1cnc2c(c1SCC(=O)NCc1ccccc1)c(=O)n(C)c(=O)n2C`, the survival is 77%. As for `Cc1ccc2sc(N3CCN(C(=O)CCS(=O)(=O)c4ccc(F)cc4)CC3)nc2c1C`, the figure is 115%; as for `CS(=O)(=O)N1CCc2cc(C(=O)Nc3ccc(Cl)c(C(F)(F)F)c3)ccc21`, 33% (active). Take `Cn1c(=O)[nH]c(=O)c2c1nc(N1CCOCC1)n2Cc1ccccc1`: the survival is 167%. As for `CCn1c(NCc2cccc(Cl)c2)nc2ccccc21`, the figure is 102%; as for `COC(=O)CNc1ccc(C)c(C)c1`, 67%. Take `CCc1ccc2occ(CC(=O)Nc3ccc(C)c(C)c3)c2c1`: the survival is 102%. For `Cc1ccccc1NC(=O)CN1CCCC1`, the survival is 70%. As for `COc1ccccc1N1CCN(c2cc(C)nc3nncn23)CC1`, the figure is 81%; as for `O=C(Nc1cccc(OCc2cc(=O)n3ccccc3n2)c1)Nc1cccc(C(F)(F)F)c1`, -4% (active); as for `CCCCN(CCCC)C1=C(C(=O)c2ccccc2)N(C)S(=O)(=O)c2ccccc21`, 72%. Regarding `COc1ccc(Cn2ccc3nc(C)c(C(=O)Nc4ccc(OC)cc4)cc3c2=O)cc1`, the survival was 89%. `Cc1csc2nc(COC(=O)c3ccccc3NC(=O)c3cccc(Br)c3)cc(=O)n12`: the survival is 87%.

In the case of `Clc1cccc(N2CCN(c3nc4ccccc4n4cnnc34)CC2)c1`, the survival is 62%. As for `CCC(=O)N1CCc2cc(CNS(=O)(=O)c3ccc(NC(=O)CC(C)C)cc3)ccc21`, the figure is 86%. Consider `COc1ccc(-c2nc(C)c(CCNC(=O)c3ccc(C(F)(F)F)cc3)s2)cc1OC`, for which the survival is -2% (active). As for `Cc1ccc(NC(=O)Nc2cccs2)c(C)c1`, the survival was 91%. As for `COc1ccc(-c2n[nH]c3c2C(c2ccc(O)cc2)N(c2ccc(Br)cc2)C3=O)cc1` (configuration not stated), the figure is -3% (active). Next, `O=C(Nc1cc(Cl)cc(Cl)c1)c1ccc(F)c(S(=O)(=O)N2CCN(c3ccccc3F)CC2)c1`: 84%.
